From PubChem BioAssay (Tox21)
Calls of active or inactive are those of the source. Calls follow the shape of the dose curve; as a rule, active = well fitted curve in the direction sought with a large enough effect in the repeat runs; inconclusive = weak or mixed curves; inactive = flat fitted curve, though single readings scatter.

Assay: qHTS assay to test for compound auto fluorescence at 460 nm (blue) in HepG2 cells (AID 720687)
Conditions: autofluorescence 405/460 nm, 1 h; series mostly up to 91.3 µM
Summary of the method: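 Cells (2,000/well in MEM with 10% FBS) attached overnight at 37 C, then were exposed to compound or DMSO for 1 hr at 37 C, 5% CO2. Fluorescence read at Ex/Em 405/460 nm, expressed as triamterene-equivalent signal.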
In the case of `Cc1cc(O)cc(C)c1Cl`, the outcome is reported as “inactive”.
With `COCC(=O)O` the outcome was “inactive”.
In the case of `O=Nc1ccc(O)cc1`, the outcome is reported as “inactive”.
With `Oc1ccc(OCc2ccccc2)cc1` the outcome was “inactive”.
For `CC(C)Cc1ccccc1`, the outcome was “inactive”.
With `CN(C)c1cccc(O)c1` the outcome was “inactive”.
For `CCOC(=O)C1OC1c1ccccc1` (stereo not drawn), the outcome was “inactive”.
For `Cc1cc(NS(=O)(=O)c2ccc(N)cc2)no1`, the outcome was “inactive”.
For `CC1COc2ccccc2N1C(=O)C(Cl)Cl` (stereo not drawn), the outcome was “inactive”.
In the case of `CCc1ccc(O)cc1`, the outcome is reported as “inactive”.
For `OC1CCCC1`, the outcome was “inactive”.
For `CCCCNC(N)=O`, the outcome was “inactive”.
For `CS(=O)(=O)c1ccc([C@@H](O)[C@@H](CO)NC(=O)C(Cl)Cl)cc1`, the outcome was “inactive”.
With `Clc1cc(Cl)c(Cl)cc1Cl` the outcome was “inactive”.
In the case of `CC(C)(C)C(=O)C1C(=O)c2ccccc2C1=O`, the outcome is reported as “inactive”.
For `CC(=O)Nc1ccc(C(=O)O)cc1`, the outcome was “inactive”.
For `CCCCCCCCCCCCN`, the outcome was “inactive”.
With `CCCCC(CC)COC(C)=O` (stereo not drawn) the outcome was “inactive”.
For `CCCCCC/C=C/CCCCCCCC(=O)O`, the outcome was “inactive”.
With `O=C1O[C@H](CO)[C@@H](O)[C@H](O)[C@H]1O` the outcome was “inactive”.
With `O=C1N=C(O)CN1/N=C/c1ccc(-c2ccc([N+](=O)[O-])cc2)o1` the outcome was “inactive”.
For `Nc1cc(-c2ccncc2)c[nH]c1=O`, the outcome was “inactive”.
With `OCC1CCCO1` (stereo not drawn) the outcome was “inactive”.
With `C[C@@H](O)[C@H]1C(=O)N2C(C(=O)O)=C(S[C@@H]3CN[C@H](C(=O)N(C)C)C3)[C@H](C)[C@H]12` the outcome was “inactive”.
In the case of `CCCCCCCCCCC=CC1CC(=O)OC1=O` (stereo not drawn), the outcome is reported as “inactive”.
In the case of `COC(=O)Nc1nc2ccc(Sc3ccccc3)cc2[nH]1`, the outcome is reported as “inactive”.
For `OCCOCCOCCOCCO`, the outcome was “inactive”.
In the case of `O=C(O)c1ccc([N+](=O)[O-])cc1`, the outcome is reported as “inactive”.
